# Test results taken from PubChem BioAssay.
# “And” between values parts separate entries of the source, which are not always exact repeats. Equal values may be shown once. The source made the active and inactive calls.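 Rule for the calls, unless noted: active = thallium flux through the channel raised or lowered by more than 3 SD from vehicle-only wells, actives on both sides; inactive = the rest.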
# Legend:
# [1] = polyglutamine-triggered caspase-3 activation inhibitors, cell-based (AID 1583); conditions: polyglutamine-induced caspase-3 activation, cell assay; stronger effect = higher value;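 tested at 10 µM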
# [2] = suppressors of polyQ aggregation in yeast, 75Q-TubU reporter (AID 1593); conditions: Yeast 75Q polyglutamine aggregation reporter
# [3] = inhibitors of mitochondrial cytochrome c release, biochemical, purified mitochondria (AID 1603); conditions: stronger effect = lower value;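 note: mouse liver mitochondria challenged with calcium chloride; signal normalized to the plate average as 100%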
# [4] = inhibitors of polyQ protein aggregation (AID 1604); conditions: polyglutamine-induced protein aggregation inhibition assay; stronger effect = higher value; tested at 2.5 µM
# [5] = enhancers of glutamate uptake in motor neurons, MN-1 cell line (AID 1612); conditions: MN-1 motor neuron cells, stronger effect = higher value;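 note: tested at 1 µM final; 0% = mean of DMSO vehicle wells on each plate; positive means more glutamate uptake than control and negative means less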
# [6] = Cy5 fluorescence interference with SSB-bound oligo, artefact control for HCV NS3 helicase inhibitor project, biochemical, NIH Clinical Collection, E. coli SSB (AID 743268; call rule not given here)
# [7] = test system: Hepatitis C virus NS3 helicase; experiment: HCV NS3 helicase inhibitors, primary screen, biochemical, fluorescence polarization, NIH Clinical Collection (AID 743270; call rule not given here); conditions: NS3 helicase binding to Cy5-dT15 DNA, stronger effect = higher value, concentration not given here
# [8] = target: Single-stranded DNA-binding protein (Escherichia coli (strain K12)) (UniProt P0AGE0); experiment: E. coli SSB displacement from DNA, counter-screen for HCV NS3 helicase inhibitor project, biochemical, fluorescence polarization, NIH Clinical Collection (AID 743271; in the data active = inhibition above about 28%); conditions: stronger effect = higher value, concentration not given here
# [9] = fluorescence interference in NS3h assay format, artefact control for HCV NS3 helicase inhibitor project, biochemical, NIH Clinical Collection (AID 743272; call rule not given here;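 note: HCV NS3 helicase with a Cy5 labelled single stranded DNA probe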); conditions: fluorescence interference counterscreen, stronger effect = lower value
# [10] = viability rescue of complex I mutant cybrids, primary screen, cell-based, galactose medium, ATP luminescence (AID 1645843;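 active = z-score of at least 1.8 in each of two replicates, scored against plate mean and spread of sample wells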;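 note: positive z means more ATP and so rescue of galactose-driven cybrid death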); conditions: complex I mutant cybrid cells, 72 h, stronger effect = higher value
# F380Y/beta4 = experiment: modulators of BK channel variants, profiling panel, selectivity assay, cell-based, U2OS BacMam, thallium flux, beta subunits (AID 1259406); conditions: at 30 µM;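 note: initial slope of Thallos dye fluorescence rise after thallium is added; log ratio against the mean of 0.3% DMSO vehicle wells on the same plate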
# [11] = target: Calcium-activated potassium channel subunit alpha-1 (Homo sapiens) + Leucine-rich repeat-containing protein 26 (Homo sapiens) (UniProt Q12791+Q2I0M4); experiment: as above; conditions: F380Y/Slo1WT/gamma1, at 30 µM
# R275C = experiment: as above; conditions: at 30 µM
# R275C/beta1 = experiment: as above; conditions: at 30 µM
# R275C/beta2Delta = experiment: as above; conditions: at 30 µM
# R275C/beta4 = experiment: as above; conditions: at 30 µM
# R275C/Slo1WT/beta2 = experiment: as above; conditions: at 30 µM
# [12] = LFS_MB_P medulloblastoma growth inhibition, cell-based, chromothripsis tumors, cisplatin or BGB combos (AID 1671449; in the data active = inhibition above about 80%;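 note: cells exposed for 96 hours; 0% = vehicle DMSO and 100% = killing by high DMSO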); conditions: LFS_MB_P medulloblastoma cells
# [13] = HDN33 neuroblastoma growth inhibition, cell-based, chromothripsis tumors, cisplatin or BGB combos (AID 1671450; in the data active = inhibition above about 80%;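 note: cells exposed to compound for four days; 0% = vehicle DMSO and 100% = cell killing by high DMSO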); conditions: HDN33 neuroblastoma cells, stronger effect = higher value
# [14] = HTB85 osteosarcoma cell growth inhibition, synergistic combos for chromothripsis tumors, BGB or cisplatin IC20 combos (AID 1671453; in the data active = inhibition above about 80%;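 note: cells exposed for 96 hours before readout; 0% = vehicle DMSO and 100% = high DMSO killing control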); conditions: HTB85 osteosarcoma cells, drug combinations, stronger effect = higher value
# [15] = at 0.5 µM, stronger effect = higher value
# [16] = measured here: combination with BGB IC20, at 0.005 µM
# [17] = measured here: combination with BGB IC40, at 0.005 µM
# [18] = measured here: combination with BGB IC40, at 0.05 µM
# [19] = measured here: combination with cisplatin, at 0.5 µM, stronger effect = higher value
# [20] = measured here: combination with cisplatin, at 5 µM, stronger effect = higher value
# [21] = measured here: with BGB IC20 combination, at 0.5 µM
# [22] = measured here: with cisplatin IC20 combination, at 0.5 µM
# [23] = measured here: with BGB IC20, at 0.5 µM
# [24] = measured here: with BGB IC20, at 5 µM
# [25] = measured here: with cisplatin IC20, at 0.5 µM
# [26] = measured here: with cisplatin IC20, at 5 µM
# Calcium-activated potassium channel subunit alpha-1 (Homo sapiens) + Leucine-rich repeat-containing protein 26 (Homo sapiens), sequence (Q2I0M4 whole entry, looked up, one chain of several): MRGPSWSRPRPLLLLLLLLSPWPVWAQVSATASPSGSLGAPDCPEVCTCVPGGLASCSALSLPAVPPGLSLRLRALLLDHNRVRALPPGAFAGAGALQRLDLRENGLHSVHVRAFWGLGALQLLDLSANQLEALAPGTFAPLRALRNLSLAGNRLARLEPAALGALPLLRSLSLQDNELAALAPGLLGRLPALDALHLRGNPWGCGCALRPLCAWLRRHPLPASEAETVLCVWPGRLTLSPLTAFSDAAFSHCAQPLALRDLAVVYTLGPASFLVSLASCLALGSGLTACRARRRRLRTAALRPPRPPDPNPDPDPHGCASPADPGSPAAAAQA
smiles,measurement,setting,value
Oc1c(Cl)cc(Cl)c2cccnc12,inhibition,[1],31.4%
same,score,[2],-0.52
same,cytochrome c release ratio,[3],0.8
same,inhibition of aggregation,[4],-25.9%
same,glutamate uptake change,[5],-23%
same,fluorescence ratio,[6],1.02 (inactive)
same,inhibition,[7],2.27% (inactive)
same,inhibition,[8],-0.48% (inactive)
same,fluorescence ratio,[9],0.95 (inactive)
same,z-score,[10],-1.51 (inactive)
same,log fold change Tl+ flux,F380Y/beta4,0.326 (active)
same,log fold change Tl+ flux,[11],0.231 (active)
same,log fold change Tl+ flux,R275C,0.0996 (active)
same,log fold change Tl+ flux,R275C/beta1,0.249 (active)
same,log fold change Tl+ flux,R275C/beta2Delta,0.0748 (inactive)
same,log fold change Tl+ flux,R275C/beta4,0.422 (active)
same,log fold change Tl+ flux,R275C/Slo1WT/beta2,0.19 (active)
N[C@@H]1CONC1=O,inhibition,[1],3.67%
same,score,[2],1.72
same,cytochrome c release ratio,[3],0.8
same,inhibition of aggregation,[4],65.4%
same,glutamate uptake change,[5],-3.66%
same,fluorescence ratio,[6],0.99 (inactive) and 1.05 (inactive)
same,inhibition,[7],5.94% (inactive) and -1.36% (inactive)
same,inhibition,[8],2.98% (inactive) and 0.29% (inactive)
same,fluorescence ratio,[9],0.95 (inactive) and 1.03 (inactive)
same,z-score,[10],0.55 (inactive) and 0.975 (inactive)
same,log fold change Tl+ flux,F380Y/beta4,0.0351 (inactive)
same,log fold change Tl+ flux,[11],-0.0244 (inactive) and 0.0135 (inactive)
same,log fold change Tl+ flux,R275C,-0.00755 (inactive) and 0.0374 (inactive)
same,log fold change Tl+ flux,R275C/beta1,0.00647 (inactive) and 0.0301 (inactive)
same,log fold change Tl+ flux,R275C/beta2Delta,0.0216 (inactive) and -0.0265 (inactive)
same,log fold change Tl+ flux,R275C/beta4,0.00356 (inactive)
same,log fold change Tl+ flux,R275C/Slo1WT/beta2,-0.00809 (inactive)
CC(=O)OCC(CCn1cnc2cnc(N)nc21)COC(C)=O,fluorescence ratio,[6],1.06 (inactive)
same,inhibition,[7],-1.98% (inactive)
same,inhibition,[8],-4.72% (inactive)
same,fluorescence ratio,[9],0.99 (inactive)
same,z-score,[10],0.72 (inactive) and 0.425 (inactive) and 0.32 (inactive)
same,inhibition,[12]; [15],-15.4% (inactive)
same,inhibition,[12]; [16],-4.33%
same,inhibition,[12]; [17],-16.3%
same,inhibition,[12]; [18],-21.9%
same,inhibition,[12]; [19],-33%
same,inhibition,[12]; [20],-20.4%
same,inhibition,"[13]; BGB combo, at 5 µM",-6.25%
same,inhibition,[13]; at 0.5 µM,-3.67% (inactive)
same,inhibition,"[13]; cisplatin combo, at 5 µM",8.87%
same,inhibition,[13]; [21],-10.2%
same,inhibition,[13]; [22],4.72%
same,inhibition,"[13]; single agent, at 5 µM",-14.6%
same,inhibition,[14]; at 0.5 µM,-2.55% (inactive)
same,inhibition,[14]; [23],-18%
same,inhibition,[14]; [24],-24.7%
same,inhibition,[14]; [25],0.506%
same,inhibition,[14]; [26],-48.5%
same,inhibition,"[14]; single agent, at 5 µM",-10%
same,log fold change Tl+ flux,F380Y/beta4,0.0232 (inactive)
same,log fold change Tl+ flux,[11],0.0418 (inactive)
same,log fold change Tl+ flux,R275C,-0.0357 (inactive)
same,log fold change Tl+ flux,R275C/beta1,0.0343 (inactive)
same,log fold change Tl+ flux,R275C/beta2Delta,-0.0321 (inactive)
same,log fold change Tl+ flux,R275C/beta4,0.0276 (inactive)
same,log fold change Tl+ flux,R275C/Slo1WT/beta2,0.0386 (inactive)
O=C1c2c(O)ccc(O)c2C(=O)c2c(NCCNCCO)ccc(NCCNCCO)c21,inhibition,[1],63.3%
same,score,[2],-2.9
same,cytochrome c release ratio,[3],3.49
same,inhibition of aggregation,[4],52.2%
same,glutamate uptake change,[5],-30.1%
same,fluorescence ratio,[6],0.74 (active)
same,inhibition,[7],128% (active)
same,inhibition,[8],121% (active)
same,fluorescence ratio,[9],0.92 (inactive)
same,z-score,[10],-1.29 (inactive) and -1.52 (inactive) and -2.29 (inactive)
same,inhibition,[12]; [15],-22.5% (inactive)
same,inhibition,[12]; [16],-15.5%
same,inhibition,[12]; [17],-3.49%
same,inhibition,[12]; [18],-28%
same,inhibition,[12]; [19],-39.3%
same,inhibition,[12]; [20],106%
same,inhibition,"[13]; BGB combo, at 5 µM",98.9%
same,inhibition,[13]; at 0.5 µM,60.1% (inactive)
same,inhibition,"[13]; cisplatin combo, at 5 µM",99.3%
same,inhibition,[13]; [21],57.7%
same,inhibition,[13]; [22],53.6%
same,inhibition,"[13]; single agent, at 5 µM",99.3%
same,inhibition,[14]; at 0.5 µM,94.8% (active)
same,inhibition,[14]; [23],90.1%
same,inhibition,[14]; [24],99.7%
same,inhibition,[14]; [25],97.6%
same,inhibition,[14]; [26],99.8%
same,inhibition,"[14]; single agent, at 5 µM",99.8%
same,log fold change Tl+ flux,F380Y/beta4,-0.0582 (inactive)
same,log fold change Tl+ flux,[11],-0.0507 (inactive)
same,log fold change Tl+ flux,R275C,-0.0256 (inactive)
same,log fold change Tl+ flux,R275C/beta1,-0.052 (inactive)
same,log fold change Tl+ flux,R275C/beta2Delta,-0.0164 (inactive)
same,log fold change Tl+ flux,R275C/beta4,-0.0611 (inactive)
same,log fold change Tl+ flux,R275C/Slo1WT/beta2,-0.0613 (inactive)
COc1ccc(Cl)cc1C(=O)NCCc1ccc(S(=O)(=O)NC(=O)NC2CCCCC2)cc1,inhibition,[1],0.35%
same,score,[2],-0.18
same,cytochrome c release ratio,[3],1.09
same,inhibition of aggregation,[4],45%
same,glutamate uptake change,[5],34.4%
same,fluorescence ratio,[6],0.97 (inactive)
same,inhibition,[7],-2.27% (inactive)
same,inhibition,[8],1.05% (inactive)
same,fluorescence ratio,[9],0.97 (inactive)
same,log fold change Tl+ flux,F380Y/beta4,0.115 (active)
same,log fold change Tl+ flux,[11],0.0583 (inactive)
same,log fold change Tl+ flux,R275C,0.027 (inactive)
same,log fold change Tl+ flux,R275C/beta1,0.142 (active)
same,log fold change Tl+ flux,R275C/beta2Delta,0.0874 (inactive)
same,log fold change Tl+ flux,R275C/beta4,0.162 (active)
same,log fold change Tl+ flux,R275C/Slo1WT/beta2,0.00644 (inactive)
CC(C)Cc1ccc(C(C)C(=O)O)cc1 (stereo unspecified),inhibition,[1],-4.83%
same,score,[2],0.01
same,cytochrome c release ratio,[3],0.94
same,inhibition of aggregation,[4],47.1%
same,glutamate uptake change,[5],16.3%
same,z-score,[10],0.975 (inactive) and -0.01 (inactive) and 0.46 (inactive)
same,log fold change Tl+ flux,F380Y/beta4,0.0254 (inactive)
same,log fold change Tl+ flux,[11],-0.0267 (inactive)
same,log fold change Tl+ flux,R275C,0.00709 (inactive)
same,log fold change Tl+ flux,R275C/beta1,-0.00083 (inactive)
same,log fold change Tl+ flux,R275C/beta2Delta,-0.00841 (inactive)
same,log fold change Tl+ flux,R275C/beta4,-0.0471 (inactive)
same,log fold change Tl+ flux,R275C/Slo1WT/beta2,0.0328 (inactive)
CCOC(=O)C1=C(C)NC(C)=C(C(=O)OC)C1c1cccc([N+](=O)[O-])c1 (stereo unspecified),fluorescence ratio,[6],1 (inactive)
same,inhibition,[7],4.36% (inactive)
same,inhibition,[8],8.37% (inactive)
same,fluorescence ratio,[9],1.03 (inactive)
same,log fold change Tl+ flux,F380Y/beta4,-0.0639 (inactive)
same,log fold change Tl+ flux,[11],0.00177 (inactive)
same,log fold change Tl+ flux,R275C,0.0204 (inactive)
same,log fold change Tl+ flux,R275C/beta1,0.00401 (inactive)
same,log fold change Tl+ flux,R275C/beta2Delta,-0.0485 (inactive)
same,log fold change Tl+ flux,R275C/beta4,-0.023 (inactive)
same,log fold change Tl+ flux,R275C/Slo1WT/beta2,0.016 (inactive)
CC(=O)CC(c1ccccc1)c1c(O)c2ccccc2oc1=O (stereo unspecified),inhibition,[1],17%
same,score,[2],0.72
same,cytochrome c release ratio,[3],1.4
same,inhibition of aggregation,[4],68.5%
same,glutamate uptake change,[5],-2.55%
same,fluorescence ratio,[6],1 (inactive)
same,inhibition,[7],-2.27% (inactive)
same,inhibition,[8],-3.53% (inactive)
same,fluorescence ratio,[9],0.99 (inactive)
same,z-score,[10],2.31 (active)
same,log fold change Tl+ flux,F380Y/beta4,0.0212 (inactive)
same,log fold change Tl+ flux,[11],-0.00524 (inactive)
same,log fold change Tl+ flux,R275C,0.00879 (inactive)
same,log fold change Tl+ flux,R275C/beta1,-0.0262 (inactive)
same,log fold change Tl+ flux,R275C/beta2Delta,0.0436 (inactive)
same,log fold change Tl+ flux,R275C/beta4,-0.00201 (inactive)
same,log fold change Tl+ flux,R275C/Slo1WT/beta2,0.0306 (inactive)
